Data on 106 compounds can be found in PubChem BioAssay AID624202 (National Center for Advancing Translational Sciences (NCATS), 2012).

Out of some 380,000 compounds screened, about 4,000 (1.1%) were called active. Entries that show only a call come without a potency. Inconclusive results (about 3%) are left out. The sample holds actives, similar compounds and a random draw of the others, so the mix is not that of the screen. The call rests on the fitted dose curve; in most records, active means well fitted activation curve with a large enough effect; inconclusive means small, poorly fitted or top-dose-only effect; inactive means no such curve, though single readings can be large or run the other way.
Potency means the concentration at half of the fitted maximal effect.

The assay can be described thus: qHTS Assay to Identify Small Molecule Activators of BRCA1 Expression. Further: nearly all actives have a fitted effect of over 80% in size. As to conditions: MCF7-BRCA1-FFLuc reporter, luminescence, 48 h; series mostly up to 46.1 µM. The procedure, abridged: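 48 h compound treatment of MCF7-BRCA1-FFLuc cells (phenol-red free MEM, 37 °C), then 15 min with luciferase substrate and luminescence imaging.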
On to `COc1ccccc1N1CCN(C(=O)C2CCN(S(=O)(=O)c3c(C)noc3/C=C/c3ccc(C)cc3)CC2)CC1`, for which the Potency result is “inactive”.

In the case of `CCCCSc1nnc(-c2ccc(C)cc2)o1`, the Potency is 1.78 µM (active).

Consider `COc1ccc(NC(=O)CSc2ccc(-c3ccco3)nn2)c(OC)c1`, for which the Potency entry is “inactive”.

On to `CC(=O)N1CCc2cc(Br)cc(S(=O)(=O)CCC(=O)NCCc3ccc(Cl)cc3)c21`, for which the Potency entry is “inactive”.

With `CC(=O)c1cccc(NC(=O)[C@@H](NC(N)=O)C(C)C)c1`, the Potency entry is “inactive”.

`COc1ccccc1CNc1ccc(-c2nc(-c3ccccc3C)no2)cc1[N+](=O)[O-]`: the Potency result was “inactive”.

As to `Cc1ccc(-n2c(=O)c3cccnc3n2CC(=O)NCc2ccc(F)cc2)cc1C`, the Potency result is “inactive”.

As to `S=C(Nc1ccc(Cl)cc1Cl)N1CCCC1`, the Potency result is “inactive”.

On to `CCc1ccc(C(=O)COC(=O)c2ccco2)cc1`, for which the Potency entry was “inactive”.

Turning to `COc1ccc(C2=NN(C(=O)CSc3nc(=O)n4ccc(C)cc4n3)C(c3ccc(C)cc3)C2)cc1` (stereo unspecified), the Potency entry was “inactive”.

For the compound `CCOc1ccc(CNC(=O)c2ccc3c(c2)nnn3C2CCCC2)cc1`, the Potency entry is “inactive”.

As for `COc1ccc(NC(=O)CCNS(=O)(=O)c2ccc3c(c2)CCCC(=O)N3)cc1Cl`, the Potency entry was “inactive”.

For `COc1ccc(CNc2nc(-c3ccc(Cl)cc3)cc(C(F)(F)F)n2)cc1`, the Potency entry was “inactive”.

As for `Cc1ccc(NC(=O)Nc2ccccc2)c(Br)c1`, the Potency was 1.58 µM (active).

As for `Cc1ccc(NC(=O)c2oc3ccccc3c2NC(=O)Cc2cccs2)cc1`, the Potency result is “inactive”.

For the compound `Cc1cccc(NC(=O)CSc2nc3c(oc4ccccc43)c(=O)n2-c2ccc(F)cc2)c1`, the Potency result is “inactive”.

With `COc1cc(C)ccc1OCCSc1nc2ccc(NC(=O)c3ccc(C)cc3)cc2s1`, the Potency entry is “inactive”.

On to `Cc1[nH]c2ccccc2c1C(=O)C(=O)N(C)c1ccccc1`, for which the Potency result is “inactive”.

As for `NC1=NC(c2cc(F)cc(F)c2)n2c(nc3ccccc32)N1` (stereo unspecified), the Potency result was “inactive”.

`Cc1cc(Nc2cccc(C(F)(F)F)c2)nc2ccc(NC(=O)c3ccc(=O)[nH]c3)cc12`: the Potency entry is “inactive”.

`Cc1oc2ncnc(N3CCCCC3)c2c1C(=O)N1CCN(c2cccc(Cl)c2)CC1`: the Potency result is “inactive”.

Take `COc1cc(CN(C(=O)c2ccccc2Br)c2ccccn2)cc(OC)c1OC`: the Potency result was “inactive”.

With `CN(C)/C=C/C(=O)c1cnc2sccn2c1=O`, the Potency entry is “inactive”.

Regarding `CN1CCN(/[N+]([O-])=N/Oc2ccc([N+](=O)[O-])cc2[N+](=O)[O-])CC1`, the Potency result is “inactive”.

For the compound `CN(N=O)c1ccc(C=C2c3ccccc3-c3ccccc32)cc1`, the Potency entry was “inactive”.

As for `CCSc1ccccc1C(=O)Nc1ccc2c(c1)OCO2`, the Potency is 11.2 µM (active).

As for `Cn1c(SCC(=O)N2CCCC2)nnc1-c1cccs1`, the Potency entry was “inactive”.

For the compound `COc1ccc(CN2C(=O)C(C)S/C2=N/N=C/c2ccco2)cc1` (stereo unspecified), the Potency is 11.2 µM (active).

Regarding `Cc1ccsc1/C=C1\SC(N2CCOCC2)=NC1=O`, the Potency is 11.2 µM (active).

On to `CCCNC(=O)CCc1c(C)nc2c(c(C)nn2-c2ccc(C)cc2)c1C`, for which the Potency entry is “inactive”.

Regarding `N#Cc1nc(/C=C/c2ccc(F)cc2)oc1NCc1ccc(F)cc1`, the Potency result is “inactive”.

Consider `CCCCNC(=O)Cn1c(SCc2cccc(Cl)c2)nc2ccncc21`, for which the Potency result is “inactive”.

Regarding `C/C(=C\C(=O)c1cccnc1)Nc1ccc(C)c(C)c1`, the Potency was 12.6 µM (active).

For the compound `CCN(CC)c1ccc(C(=O)OCC(=O)c2ccco2)cc1`, the Potency is 8.91 µM (active).

For the compound `O=C(O)C1=C/C(=C/C=[N+]2c3cc(O)c(O[C@H]4OC(CO)[C@@H](O)[C@@H](O)[C@@H]4O)cc3C[C@@H]2C(=O)[O-])C[C@H](C(=O)O)N1` (stereo partly specified), the Potency result was “inactive”.

For `CC(C)CNC(=O)C(=O)Nc1ccc(N(C)C)cc1`, the Potency is 2.24 µM (active).

Take `COCCn1c(SCC(=O)c2cc(C)ccc2C)nc2cc(C(=O)NC3CCCC3)ccc2c1=O`: the Potency entry was “inactive”.

As for `CCCNC(=O)C1CC(=O)N(c2ccc(OCC(=O)Nc3cccc(C)c3C)cc2)C1` (stereo unspecified), the Potency result was “inactive”.

Turning to `COc1ccc2nc(N3CCN(C(=O)c4ccc([N+](=O)[O-])o4)CC3)sc2c1`, the Potency result was “inactive”.

Turning to `CCOc1ccc(N2CC(C(=O)NCc3ccccn3)CC2=O)cc1` (stereo unspecified), the Potency entry was “inactive”.

With `CCOC(=O)c1ccc(N2C(=O)c3n[nH]c(-c4ccco4)c3C2c2ccc(O)cc2)cc1` (stereo unspecified), the Potency result is “inactive”.

As to `Cc1cc(C(=O)NCCc2ccc(Cl)cc2)c(C)o1`, the Potency is 8.91 µM (active).

For `CCc1ccccc1NC(=O)Cn1c(=O)n(-c2cccc(C)c2)c(=O)c2c1c1cc(OC)ccc1n2C`, the Potency result was “inactive”.

On to `C/C(=N\NC(=O)c1cccnc1)c1ccc(-n2ccnc2)cc1`, for which the Potency result was “inactive”.

For the compound `CN(CC(=O)Nc1cccc(C(F)(F)F)c1)S(=O)(=O)c1cccs1`, the Potency result is “inactive”.

For `CCc1nc2c(cnn2-c2ccc(C)cc2)c(=O)n1-c1ccc(C)cc1`, the Potency entry is “inactive”.

`OC[C@@H]1O[C@H](n2cnc3c(SCc4ccccc4)ncnc32)[C@H](O)[C@H]1O`: the Potency result is “inactive”.

As for `Cc1cc(C)nc(NC(=O)Nc2ccccc2C(F)(F)F)n1`, the Potency entry is “inactive”.

Regarding `COc1ccc(CN2C(=O)C(NC(=O)c3cccc(C)c3)(C(F)(F)F)N=C2c2ccccc2)cc1` (stereo unspecified), the Potency entry was “inactive”.

Turning to `COC(=O)c1ccc(Cn2c(SCC(=O)N(C)c3ccccc3)nc3ccccc32)cc1`, the Potency result was “inactive”.

`Cc1cc(C)c2nc(NC(=O)C3CCCO3)sc2c1` (stereo unspecified): the Potency was 15.8 µM (active).

As to `CCOC(=O)c1c(-c2ccc(OC)cc2)oc2ccc(OCc3ccc(C(=O)OC)cc3)cc12`, the Potency entry is “inactive”.

As to `Cc1ccc(Cc2nc(-c3cccc(C)c3)no2)cc1`, the Potency is 7.94 µM (active).

As to `Cc1c(NC(=O)Nc2cccc([N+](=O)[O-])c2)c(=O)n(-c2ccccc2)n1C`, the Potency entry is “inactive”.

Take `Cc1ccc(N2CC(C(=O)Nc3ccc(N(C)C)cc3)CC2=O)cc1Cl` (stereo unspecified): the Potency result was “inactive”.

On to `CN(C(=O)CSc1nnc(-c2c[nH]c3ccccc23)o1)C1CCS(=O)(=O)C1` (stereo unspecified), for which the Potency entry is “inactive”.

`COc1ccc(N=C(C)c2sc3ccccc3c2O)cc1`: the Potency was 5.01 µM (active).

`Cc1cc(C(=O)COc2ccccc2Cl)c(C)n1C1CC1`: the Potency is 12.6 µM (active).

`CCCN(CCC)C(=O)C(Cc1ccccc1)NS(=O)(=O)c1ccc2c(c1)c(=O)n(C)c(=O)n2C` (stereo unspecified): the Potency entry was “inactive”.

Consider `O=C(/C=C/c1cn(CC(O)CN2CCc3ccccc32)c2ccccc12)c1ccc(Br)cc1` (stereo unspecified), for which the Potency result was “inactive”.

Turning to `COC(=O)c1ccc(CSc2nncn2C)cc1`, the Potency was 10 µM (active).

Regarding `Cc1c2cnn(-c3ccccc3)c(=O)c2c(C)n1C(C)C(=O)Nc1ccc(Br)cc1F` (stereo unspecified), the Potency entry is “inactive”.

With `Cc1ccc(S(=O)(=O)c2c(Nc3cccc(Cl)c3)sc(C(=O)c3ccc4c(c3)OCO4)c2N)cc1`, the Potency result is “inactive”.

Consider `O=C(O)c1ccccc1CSc1nc2ccccc2s1`, for which the Potency was 5.62 µM (active).

As for `CC(C)Cc1cc(C(=O)NCCc2ccccc2)no1`, the Potency is 5.01 µM (active).

Consider `O=C(CC(c1ccccc1)c1ccccc1)NCC(O)c1ccc([N+](=O)[O-])cc1` (stereo unspecified), for which the Potency result was “inactive”.

`O=C(NCCc1ccccc1)Oc1ccc(Cl)cc1`: the Potency is 12.6 µM (active).

For `Cc1ccc(Cc2nc3ccccc3nc2SCC(=O)Nc2cccc(C(F)(F)F)c2)cc1`, the Potency entry is “inactive”.

Consider `Cc1cccc(N2CCN(C(=O)c3cc4c(=O)oc5ccccc5c4s3)CC2C)c1` (stereo unspecified), for which the Potency result is “inactive”.

Take `Cc1ccsc1C(=O)NC1CCCCC1C` (stereo unspecified): the Potency entry is “inactive”.

`CCS(=O)(=O)N1CCc2cc(C(=O)N3CCN(c4ccccc4OC)CC3)ccc21`: the Potency entry is “inactive”.

As for `CCCCNC(=O)c1ccc2c(c1)NC(=O)C(C(C)C)N2` (stereo unspecified), the Potency entry was “inactive”.

Consider `CCOC(=O)c1c(C)[nH]c(C)c1S(=O)(=O)N1CCCC(C(=O)NCc2ccccc2Cl)C1` (stereo unspecified), for which the Potency result was “inactive”.

Regarding `CCOC(=O)C1CCCN(CC(=O)Nc2cc(C)c3c(=O)oc4ccccc4c3n2)C1` (stereo unspecified), the Potency result is “inactive”.

With `Cc1noc(C)c1CSCC(=O)Nc1nc2ccc(Oc3ccccc3)cc2s1`, the Potency result is “inactive”.

Turning to `C[C@H](NC(=O)NCCc1ccccc1)C(=O)O`, the Potency result is “inactive”.

For `O=C(Nc1cccc(Cl)c1N1CCOCC1)c1ccc2c(c1)OCCO2`, the Potency entry is “inactive”.

Consider `CCN(C(=O)c1sc2cc(OC)ccc2c1Cl)c1ccccc1`, for which the Potency entry was “inactive”.

As for `CCN1CCN(c2ccc(/C=C/c3ccnc4ccccc34)cc2)CC1`, the Potency result is “inactive”.

For the compound `Cc1cc(C)cc(-n2c(SCC(=O)NCC3CCCO3)nc3c([nH]c4ccccc43)c2=O)c1` (stereo unspecified), the Potency entry is “inactive”.

Turning to `O=C(Nc1cc(-c2nc3ccccc3o2)ccc1Cl)c1cc([N+](=O)[O-])ccc1N1CCOCC1`, the Potency entry was “inactive”.

On to `CN1C(=O)/C(=C/C=C2\SCCN2C)OC1=S`, for which the Potency was 5.62 µM (active).

As to `N#Cc1ccc[n+](CC(=O)c2ccc(O)c(O)c2)c1`, the Potency entry was “inactive”.

Turning to `Cc1ccccc1C(=O)Nc1cc(C)c(O)c(-c2nc3ccccc3o2)c1`, the Potency result was “inactive”.

For `CN(C(=N)N)c1ccc(/C=C2\C=Cc3ccccc32)cc1`, the Potency entry was “inactive”.

`O=S(=O)(c1ccc(C2CCCCC2)cc1)N1CCN(c2ccc(Cl)c(Cl)c2)CC1`: the Potency entry was “inactive”.

As to `CCS(=O)(=O)n1nc(-c2ccccc2)nc1SCc1ccccc1`, the Potency was 3.98 µM (active).

As to `COc1ccc2c(Cl)c(C(=O)NCc3ccco3)sc2c1`, the Potency is 11.2 µM (active).

As for `COc1c(Cl)cc(Cl)cc1C(=O)Nc1cccc2cccnc12`, the Potency result is “inactive”.

Turning to `CCCCOC(=O)Nc1nccs1`, the Potency entry was “inactive”.

`CCCCn1nc(C(=O)N2CCc3ccccc32)c2ccccc2c1=O`: the Potency result was “inactive”.

Take `COc1ccc(/C=C/C(=O)Nc2ccc(C34CC5CC(CC(O)(C5)C3)C4)cc2)cc1OC`: the Potency entry was “inactive”.

Regarding `O=C(CSc1n[nH]c(-c2cccs2)n1)N1CCCCC1`, the Potency result was “inactive”.

As to `COc1cc2[nH]c(=O)n(Cc3ccc(C(=O)NCc4ccc(C)cc4)cc3)c(=O)c2cc1OC`, the Potency entry was “inactive”.

For `O=C(NCc1ccco1)c1sc2cccc(F)c2c1Cl`, the Potency result was “inactive”.

Regarding `O=C(NCC1CCCO1)c1cc2c(s1)CCCC2` (stereo unspecified), the Potency is 5.62 µM (active).

`S=c1[nH]c(=S)c2n[nH]nc2[nH]1`: the Potency result is “inactive”.

`COc1cc(OC)cc(-c2nc3nc(C)c(CCC(=O)Nc4ccccc4)c(C)n3n2)c1`: the Potency result is “inactive”.

As for `C/C(=N/NS(=O)(=O)c1ccccc1)c1ccc(NC(=O)C(F)(F)F)cc1`, the Potency entry was “inactive”.

On to `O=C(Nc1ccccc1C(F)(F)F)c1cc(-c2ccc(O)cc2)on1`, for which the Potency was 11.2 µM (active).

Turning to `CCOC(=O)c1cccc(NS(=O)(=O)c2cn(C)c(C)n2)c1`, the Potency entry was “inactive”.

For `COc1ccc(-c2nc(=N)sn2-c2ccccc2)cc1`, the Potency entry was “inactive”.

As for `CCn1cc(C(=O)N2CCN(c3cc(C)ccc3C)CC2)c(=O)c2cc(S(=O)(=O)N(C)C3CCCCC3)ccc21`, the Potency entry was “inactive”.

Regarding `CSc1nc2ccc(NC(=O)c3c(F)cccc3F)cc2s1`, the Potency is 5.62 µM (active).

In the case of `CCOc1ccc(CCNC(=O)c2cc3c(=O)n(C)c4ccccc4c3n2C)cc1`, the Potency entry was “inactive”.

Take `COC(=O)[C@@H](NC(=O)NCc1cccc(OC)c1)C(C)C`: the Potency result was “inactive”.
